Measured values reported in the supplement of paper PMC10849652.
About 8,800 targets were measured; listed, in parts, are those with a hit and a random draw of the rest. About 0.5% of all pairs of compound and target were hits. Unmarked numbers belong to inactive results.

What was measured:
Test in all cases: log2 fold change, soluble protein after heating vs DMSO (PISA); higher = thermal stabilisation; K562 lysate, 10 uM; active = over 0.2 and 3.5 SD of the protein, either way, in both replicates (recomputed)
[1] = compound: Cc1cn(-c2cc(NC(=O)c3ccc(C)c(Nc4nccc(-c5cccnc5)n4)c3)cc(C(F)(F)F)c2)cn1 [nilotinib]
Summary of the method: (§1)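 Log-two fold change in thermal stability relative to solvent controls is reported from duplicates. For each sample, crude K562 extract from dounce-homogenised pellets in PBS pH 7.4 with 1 mM MgCl2, at 1 mg/mL protein, was treated with 10 μM compound for 30 min. Aliquots heated for 3 min across 48°C-58°C were pooled, brought to 0.5% NP-40 at 4°C and cleared at 21,000xg for 90 min. The supernatant was quantified by TMTpro 16plex LC-MS/MS with channel sums equalised.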

[2] = compound: Cc1nc(Nc2n[nH]c3c2CN(C(=O)N[C@H](CN(C)C)c2ccccc2)C3(C)C)c2sccc2n1
Summary of the method: as §1

[3] = compound: Cc1nc(Nc2ncc(C(=O)Nc3c(C)cccc3Cl)s2)cc(N2CCN(CCO)CC2)n1 [dasatinib]
Summary of the method: as §1

[4] = compound: Cc1ncc(-c2ccnc(Nc3ccc(S(C)(=O)=O)cc3)n2)n1C(C)C
Summary of the method: as §1

[5] = compound: Cn1cc(-c2ccc3c(c2)CCN3C(=O)Cc2cccc(C(F)(F)F)c2)c2c(N)ncnc21
Summary of the method: as §1

[6] = compound: Cn1cc(CNCC2CCN(c3ncc(C(=O)NO)cn3)CC2)c2ccccc21 [quisinostat]
Summary of the method: as §1

[7] = compound: Cn1cncc1[C@@](N)(c1ccc(Cl)cc1)c1ccc2c(c1)c(-c1cccc(Cl)c1)cc(=O)n2C [tipifarnib]
Summary of the method: as §1

[8] = compound: NC(=O)Nc1cc(-c2cccc(F)c2)sc1C(=O)N[C@H]1CCCNC1
Summary of the method: as §1

[9] = compound: NC(=O)c1cnc(N[C@@H]2CCCC[C@@H]2N)nc1Nc1cccc(-n2nccn2)c1
Summary of the method: as §1

[10] = compound: NC1(c2ccc(-c3nc4ccn5c(=O)[nH]nc5c4cc3-c3ccccc3)cc2)CCC1
Summary of the method: as §1

Chain of UniProt O95319 (O95319 whole entry, looked up): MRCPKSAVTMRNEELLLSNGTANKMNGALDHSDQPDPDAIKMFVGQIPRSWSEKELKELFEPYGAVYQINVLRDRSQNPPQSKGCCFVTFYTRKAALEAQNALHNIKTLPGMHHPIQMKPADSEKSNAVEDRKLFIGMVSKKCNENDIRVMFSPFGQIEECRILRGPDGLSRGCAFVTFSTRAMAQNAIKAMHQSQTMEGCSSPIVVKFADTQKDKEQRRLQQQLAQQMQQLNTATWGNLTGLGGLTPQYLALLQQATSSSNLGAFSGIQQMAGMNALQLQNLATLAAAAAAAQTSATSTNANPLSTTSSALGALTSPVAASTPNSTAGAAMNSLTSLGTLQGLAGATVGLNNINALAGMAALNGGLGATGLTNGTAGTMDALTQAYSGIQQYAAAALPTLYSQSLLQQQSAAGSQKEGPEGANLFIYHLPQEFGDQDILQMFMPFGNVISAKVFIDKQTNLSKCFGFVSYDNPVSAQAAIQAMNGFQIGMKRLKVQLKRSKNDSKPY
Chain of UniProt Q13315 (Q13315 whole entry, looked up): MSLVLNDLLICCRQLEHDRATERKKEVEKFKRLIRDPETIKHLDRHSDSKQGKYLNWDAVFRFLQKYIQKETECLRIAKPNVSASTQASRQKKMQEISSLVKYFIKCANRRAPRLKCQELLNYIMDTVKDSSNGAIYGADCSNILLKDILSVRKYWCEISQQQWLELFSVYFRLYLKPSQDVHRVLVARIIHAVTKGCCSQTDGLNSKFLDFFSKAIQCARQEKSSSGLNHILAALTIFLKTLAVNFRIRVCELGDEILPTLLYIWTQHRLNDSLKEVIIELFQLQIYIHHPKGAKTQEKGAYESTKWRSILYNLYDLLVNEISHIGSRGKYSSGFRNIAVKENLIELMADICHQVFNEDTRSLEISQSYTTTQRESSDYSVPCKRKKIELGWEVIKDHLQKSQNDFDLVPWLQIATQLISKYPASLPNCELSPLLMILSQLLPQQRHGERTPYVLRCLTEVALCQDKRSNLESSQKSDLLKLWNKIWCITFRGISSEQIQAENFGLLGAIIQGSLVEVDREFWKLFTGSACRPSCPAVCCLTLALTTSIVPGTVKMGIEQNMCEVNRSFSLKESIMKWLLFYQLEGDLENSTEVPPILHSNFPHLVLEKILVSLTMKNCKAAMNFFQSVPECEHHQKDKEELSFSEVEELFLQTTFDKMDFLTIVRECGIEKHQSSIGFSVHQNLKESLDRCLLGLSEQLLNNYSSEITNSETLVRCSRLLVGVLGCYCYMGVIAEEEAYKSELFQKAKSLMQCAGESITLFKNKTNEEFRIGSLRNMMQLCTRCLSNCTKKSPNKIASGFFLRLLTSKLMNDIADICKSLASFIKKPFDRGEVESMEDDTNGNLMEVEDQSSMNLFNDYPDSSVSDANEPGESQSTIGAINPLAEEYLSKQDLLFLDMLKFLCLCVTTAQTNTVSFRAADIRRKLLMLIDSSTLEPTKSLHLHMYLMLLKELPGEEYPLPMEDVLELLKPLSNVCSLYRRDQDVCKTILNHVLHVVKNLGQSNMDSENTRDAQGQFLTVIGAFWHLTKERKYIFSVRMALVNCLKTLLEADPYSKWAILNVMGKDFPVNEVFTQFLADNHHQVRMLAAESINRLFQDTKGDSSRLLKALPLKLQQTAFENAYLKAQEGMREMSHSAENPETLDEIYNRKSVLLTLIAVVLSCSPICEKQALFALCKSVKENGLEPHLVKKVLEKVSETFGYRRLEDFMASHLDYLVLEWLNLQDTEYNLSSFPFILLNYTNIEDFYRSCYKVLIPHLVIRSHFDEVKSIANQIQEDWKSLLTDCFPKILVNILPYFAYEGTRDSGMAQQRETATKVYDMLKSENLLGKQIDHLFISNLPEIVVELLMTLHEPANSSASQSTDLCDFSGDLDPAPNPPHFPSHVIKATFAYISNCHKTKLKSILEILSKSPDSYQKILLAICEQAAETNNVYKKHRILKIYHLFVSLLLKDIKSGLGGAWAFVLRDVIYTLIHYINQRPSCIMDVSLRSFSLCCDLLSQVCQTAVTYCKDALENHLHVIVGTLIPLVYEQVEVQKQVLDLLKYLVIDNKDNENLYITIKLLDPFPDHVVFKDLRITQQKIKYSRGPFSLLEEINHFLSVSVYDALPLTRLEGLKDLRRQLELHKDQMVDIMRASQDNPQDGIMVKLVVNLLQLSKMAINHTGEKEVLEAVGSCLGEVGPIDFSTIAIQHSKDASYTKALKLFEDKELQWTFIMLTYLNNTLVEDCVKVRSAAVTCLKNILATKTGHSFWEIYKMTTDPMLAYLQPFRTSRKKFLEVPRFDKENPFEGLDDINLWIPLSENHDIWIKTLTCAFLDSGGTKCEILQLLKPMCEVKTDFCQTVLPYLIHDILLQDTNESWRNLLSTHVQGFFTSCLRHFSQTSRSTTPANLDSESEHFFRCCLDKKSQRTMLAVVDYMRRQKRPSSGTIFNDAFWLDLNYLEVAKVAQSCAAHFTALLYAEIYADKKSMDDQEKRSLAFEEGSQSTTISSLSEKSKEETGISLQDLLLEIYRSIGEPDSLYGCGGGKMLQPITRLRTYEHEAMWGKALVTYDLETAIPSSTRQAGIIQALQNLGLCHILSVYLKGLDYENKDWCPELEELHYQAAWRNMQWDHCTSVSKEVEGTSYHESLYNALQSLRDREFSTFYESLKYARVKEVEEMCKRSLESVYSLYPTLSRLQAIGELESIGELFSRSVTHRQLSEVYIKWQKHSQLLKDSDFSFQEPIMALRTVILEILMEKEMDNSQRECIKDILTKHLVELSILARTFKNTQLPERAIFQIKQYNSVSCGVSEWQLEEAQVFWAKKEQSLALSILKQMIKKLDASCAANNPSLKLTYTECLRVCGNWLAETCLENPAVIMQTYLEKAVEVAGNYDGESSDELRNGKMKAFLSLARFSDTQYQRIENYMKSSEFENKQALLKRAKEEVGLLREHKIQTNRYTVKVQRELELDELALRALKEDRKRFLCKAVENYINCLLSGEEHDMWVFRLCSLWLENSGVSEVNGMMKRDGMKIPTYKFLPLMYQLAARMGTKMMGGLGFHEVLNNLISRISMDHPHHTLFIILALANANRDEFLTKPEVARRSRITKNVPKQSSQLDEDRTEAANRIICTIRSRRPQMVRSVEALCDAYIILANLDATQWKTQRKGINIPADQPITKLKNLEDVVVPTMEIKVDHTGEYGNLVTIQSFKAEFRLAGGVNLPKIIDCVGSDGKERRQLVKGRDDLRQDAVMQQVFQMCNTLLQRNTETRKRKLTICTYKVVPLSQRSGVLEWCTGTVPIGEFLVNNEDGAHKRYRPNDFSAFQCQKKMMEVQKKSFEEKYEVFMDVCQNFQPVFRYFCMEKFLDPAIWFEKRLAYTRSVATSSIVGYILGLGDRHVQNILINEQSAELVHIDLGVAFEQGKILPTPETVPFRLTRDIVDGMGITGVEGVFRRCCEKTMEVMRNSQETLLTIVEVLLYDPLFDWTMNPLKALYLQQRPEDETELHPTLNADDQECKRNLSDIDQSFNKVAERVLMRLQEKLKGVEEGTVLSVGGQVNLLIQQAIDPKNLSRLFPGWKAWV
Chain of UniProt O75419 (O75419 whole entry, looked up): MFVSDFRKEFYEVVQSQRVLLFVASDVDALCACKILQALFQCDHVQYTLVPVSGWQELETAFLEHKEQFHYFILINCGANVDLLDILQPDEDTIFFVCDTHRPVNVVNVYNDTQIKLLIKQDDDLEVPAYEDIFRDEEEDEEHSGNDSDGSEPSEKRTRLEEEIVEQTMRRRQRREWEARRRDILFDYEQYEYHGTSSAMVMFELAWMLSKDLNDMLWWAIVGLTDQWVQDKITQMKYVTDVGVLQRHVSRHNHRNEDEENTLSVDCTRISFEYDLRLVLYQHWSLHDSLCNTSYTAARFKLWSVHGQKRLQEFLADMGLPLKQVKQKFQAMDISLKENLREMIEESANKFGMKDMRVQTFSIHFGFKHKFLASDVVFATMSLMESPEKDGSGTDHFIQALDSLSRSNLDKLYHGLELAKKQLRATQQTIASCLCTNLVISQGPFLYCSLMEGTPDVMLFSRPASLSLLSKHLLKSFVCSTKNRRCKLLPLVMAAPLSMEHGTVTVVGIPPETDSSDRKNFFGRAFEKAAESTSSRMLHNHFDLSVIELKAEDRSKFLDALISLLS
Chain of UniProt Q9BYV8 (Q9BYV8 whole entry, looked up): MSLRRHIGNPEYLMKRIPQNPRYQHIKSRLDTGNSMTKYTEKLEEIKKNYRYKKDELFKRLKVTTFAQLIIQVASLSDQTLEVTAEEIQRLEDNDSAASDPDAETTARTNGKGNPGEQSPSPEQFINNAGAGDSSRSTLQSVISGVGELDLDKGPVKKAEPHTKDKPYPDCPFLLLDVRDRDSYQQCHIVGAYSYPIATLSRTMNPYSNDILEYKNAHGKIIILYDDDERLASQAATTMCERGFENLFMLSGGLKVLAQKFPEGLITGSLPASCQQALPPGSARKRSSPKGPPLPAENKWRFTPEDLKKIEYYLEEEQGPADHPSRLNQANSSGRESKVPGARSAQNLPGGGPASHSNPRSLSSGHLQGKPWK
Chain of UniProt Q8ND76 (Q8ND76 whole entry, looked up): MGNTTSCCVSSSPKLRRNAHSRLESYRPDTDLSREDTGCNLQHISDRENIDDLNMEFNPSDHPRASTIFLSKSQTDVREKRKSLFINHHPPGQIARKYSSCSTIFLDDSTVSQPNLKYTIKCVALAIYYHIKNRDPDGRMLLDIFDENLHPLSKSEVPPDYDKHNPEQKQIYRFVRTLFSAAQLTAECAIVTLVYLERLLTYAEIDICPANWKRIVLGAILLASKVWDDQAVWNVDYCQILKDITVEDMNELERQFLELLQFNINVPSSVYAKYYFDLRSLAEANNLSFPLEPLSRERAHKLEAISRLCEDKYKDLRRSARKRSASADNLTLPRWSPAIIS
Chain of UniProt P08962 (P08962 whole entry, looked up): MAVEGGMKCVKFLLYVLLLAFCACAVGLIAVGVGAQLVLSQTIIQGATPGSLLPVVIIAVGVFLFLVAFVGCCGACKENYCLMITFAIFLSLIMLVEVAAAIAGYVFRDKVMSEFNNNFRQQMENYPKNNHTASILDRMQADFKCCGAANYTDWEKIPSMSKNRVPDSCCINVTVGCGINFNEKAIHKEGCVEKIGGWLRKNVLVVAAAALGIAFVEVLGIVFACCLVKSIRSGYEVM

Target	log2 fold change [1]	log2 fold change [2]	log2 fold change [3]	log2 fold change [4]	log2 fold change [5]	log2 fold change [6]	log2 fold change [7]	log2 fold change [8]	log2 fold change [9]	log2 fold change [10]
CD63 (UniProt P08962)	-0.053	0.098	-0.034	-0.032	0.005	-0.08	0.126	-0.006	-0.043	-0.009
CCNYL1 (UniProt Q8N7R7)	-0.001	-0.033	0.034	0.043	-0.003	-0.078	-0.08	0.008	0.075	-0.006
CAMKK2 (UniProt Q96RR4)	-0.038	0.176	0.031	0.028	0.023	-0.01	-0.037	0.1	-0.046	0
CCT6A (UniProt P40227)	-0.003	-0.004	-0.001	-0.007	0.001	0.037	0.014	-0.005	0.003	0.005
CELF2 isoform 3 (UniProt O95319)	0.054	0.038	-0.015	-0.028	-0.043	0.036	-0.129	-0.037	-0.021	0.068
BNIP1 (UniProt Q12981)	-0.004	-0.037	-0.005	-0.028	-0.045	-0.014	-0.046	-0.034	-0.033	0.057
CDC45 isoform 3 (UniProt O75419)	-0.022	0.013	-0.044	-0.003	0.038	0.015	-0.022	0.047	0.003	-0.058
C18orf25 (UniProt Q96B23)	0.139	-0.014	-0.022	-0.018	0.082	-0.007	0.003	0	0.011	-0.008
ATRIP (UniProt Q8WXE1)	-0.014	-0.028	-0.059	0.071	0.045	-0.03	-0.049	-0.007	0.01	0.032
BUB1B isoform 3 (UniProt O60566)	0.007	-0.012	-0.015	0.014	0.024	-0.076	-0.013	0.028	-0.003	-0.004
BCKDHB (UniProt P21953)	0.068	0.007	0.062	0.084	0.039	0.031	-0.069	-0.005	0.007	-0.039
ATG13 isoform 2 (UniProt O75143)	-0.034	0.036	0.002	0.028	-0.069	-0.052	-0.018	0.059	0	-0.014
BOLA2 (UniProt Q9H3K6)	0.039	-0.036	-0.002	-0.021	0.009	0.063	0.01	-0.042	-0.013	0.096
BRD4 (UniProt O60885)	0.034	-0.009	-0.018	0.019	-0.001	-0.091	-0.019	0.013	-0.051	-0.008
CAMK1 (UniProt Q14012)	-0.086	0.04	0.021	0.064	0.008	-0.12	-0.071	0.194	0.018	-0.023
CDKN1C (UniProt P49918)	-0.054	-0.035	0.083	0.094	0.055	0.091	0.037	-0.091	-0.101	0.04
CEP41 (UniProt Q9BYV8)	0.001	0.034	0.043	-0.008	-0.077	-0.068	-0.027	-0.128	0.066	0.076
CARHSP1 (UniProt Q9Y2V2)	0.037	-0.037	0.017	-0.004	-0.04	-0.006	0.035	-0.034	-0.026	-0.001
BSDC1 (UniProt Q9NW68)	0.016	-0.009	0.018	0.027	-0.018	-0.024	-0.093	0.003	-0.023	0.016
CDC25A (UniProt P30304)	0.013	-0.01	-0.035	-0.021	0.024	0.006	0.011	0.017	0.016	0.025
CASP9 (UniProt P55211)	-0.004	0.006	-0.055	-0.012	-0.013	-0.056	0.005	0.056	-0.011	0.007
CCNY (UniProt Q8ND76)	0.017	0.016	-0.021	0.05	0.065	-0.216	0.057	0.077	-0.022	0.025
CDAN1 (UniProt Q8IWY9)	-0.029	0.022	-0.055	-0.014	-0.037	-0.09	-0.026	0.066	0.017	-0.032
CAMK2B (UniProt Q13554)	-0.026	0.399 (active)	-0.055	0.026	0.023	-0.205	-0.035	0.295	0.089	-0.045
CCDC51 (UniProt Q96ER9)	-0.037	-0.049	-0.016	0.035	-0.014	0.017	-0.082	0.02	-0.015	-0.04
ATM (UniProt Q13315)	-0.019	-0.019	-0.071	0.084	0.038	0.039	0.009	0.009	0.039	0.008
C3 (UniProt P01024)	0.001	0.027	0.069	-0.006	-0.022	-0.085	0.027	-0.025	-0.066	0.012
CENPQ (UniProt Q7L2Z9)	-0.025	0.044	0	-0.036	-0.015	0.07	-0.076	0.047	0.164	-0.107
ATP2B4 (UniProt P23634)	-0.05	0.098	-0.031	0.003	0.021	0.164	-0.028	-0.019	0.019	0.008
CASC4 (UniProt Q6P4E1)	-0.072	-0.006	0.037	0.053	0.029	0.021	-0.033	-0.024	0.035	-0.011
